The text below walks through data of PubChem BioAssay (NCATS).

Inconclusive results are not listed. Active and inactive are the calls of the source. Unless noted, calls come from the whole dose curve; as a rule, active = well fitted curve in the direction sought with a large enough effect; inconclusive = small, poorly fitted or top-dose-only effect, or another doubt; inactive = no such curve, though single readings can be large; an effect the other way counts as inactive or inconclusive.

Experiment [1] can be described thus: Primary qHTS for inhibitors of nuclear receptor binding SET domain protein 2 (NSD2) in an isogenic RCH-ACV NSD2 p.E1099K mutant (9B) (AID 1645876). Note: nearly all actives have a fitted effect of over 70% in size. Note: potency is the fitted concentration of half-maximal effect.
The nature of experiment [2]: Primary qHTS for inhibitors of nuclear receptor binding SET domain protein 2 (NSD2) in an RCH-ACV wild type WT cells (2C) (AID 1645877). Note: nearly all actives have a fitted effect of over 70% in size. Note: potency is the fitted concentration of half-maximal effect.
In experiment [3] the target is Glutathione peroxidase 1 (Homo sapiens) (UniProt P07203). The experiment in a line: Primary qHTS Assay for Inhibitors of Recombinant Selenoprotein Glutathione Peroxidase 1 (GPX1) (AID 1845191). Note: nearly all actives have a fitted effect of over 65% in size. The method in brief: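 NADPH consumption tracked by fluorescence at 340/450 nm between t=0 and t=15 min, room temperature. Final mix: 10 nM GPX1, 100 nM glutathione reductase, 1 mM GSH, 0.5 mM NADPH, 0.5 mM cumene hydroperoxide, 0.01% BSA; 30 min compound–enzyme preincubation.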
Chain of Glutathione peroxidase 1 (Homo sapiens) (P07203 whole entry, looked up): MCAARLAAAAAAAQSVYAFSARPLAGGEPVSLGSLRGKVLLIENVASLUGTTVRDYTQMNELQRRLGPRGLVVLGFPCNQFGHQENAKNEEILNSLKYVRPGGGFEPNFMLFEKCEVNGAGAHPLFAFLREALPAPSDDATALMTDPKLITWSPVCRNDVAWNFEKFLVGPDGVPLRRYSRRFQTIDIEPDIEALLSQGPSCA

Experiment [4] addresses Phospholipid hydroperoxide glutathione peroxidase GPX4 (Homo sapiens) (UniProt P36969). As to the kind of experiment: Primary qHTS Assay for Inhibitors of Recombinant Selenoprotein Glutathione Peroxidase 4 (GPX4) (AID 1845192). Note: nearly all actives have a fitted effect of over 65% in size. Note: potency is the fitted concentration of half-maximal effect. The procedure, abridged: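 NADPH consumption followed by fluorescence at 340/450 nm, t=0 and after 15 min at room temperature. Reaction started with cumene hydroperoxide (0.5 mM final) after 30 min compound–GPX4 preincubation; final 200 nM GPX4, 100 nM GR, 1 mM GSH, 0.5 mM NADPH.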

The nature of experiment [5]: qHTS drug screen for cell cycle checkpoint inhibitors in PARPi-resistant BRCA-mutant ovarian cancer cell lines. (AID 1963452; calls by dose curve; note: potency is the fitted concentration of half-maximal effect). The note with it: PEO1/OlaR viability, CellTiter-Glo luminescence, 96 h; for Z-AUC: stronger effect = lower value. The procedure, abridged:
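PEO1, PEO4 and PEO1/OlaR ovarian cancer cells, 600 per well, exposed 96 h at 37C to a dilution series. Viability read by CellTiter-Glo luminescence, normalized to DMSO and empty wells; activity summarized as Z-AUC.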

Experiment [6] in a line: NCATS anti-infectives library activity on HEK293 viability as a counter-qHTS vs the C. elegans viability qHTS (AID 1745854).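 Note: HEK293 cells exposed to compounds for 24 hr before the viability read; % is set by controls: 0 for no effect and ±100 for the full control effect.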 The procedure, abridged:
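Compound titrations (final up to 41.7 uM) were incubated with HEK293 cells for 24 hr at 37C under 5% CO2. Viable cells were quantified with CellTiter-Glo after 10 min at ambient temperature.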

The mark [7] stands for this setting: measured here: PEO1 parental Z-AUC.

Chain of Phospholipid hydroperoxide glutathione peroxidase GPX4 (Homo sapiens) (P36969 whole entry, looked up): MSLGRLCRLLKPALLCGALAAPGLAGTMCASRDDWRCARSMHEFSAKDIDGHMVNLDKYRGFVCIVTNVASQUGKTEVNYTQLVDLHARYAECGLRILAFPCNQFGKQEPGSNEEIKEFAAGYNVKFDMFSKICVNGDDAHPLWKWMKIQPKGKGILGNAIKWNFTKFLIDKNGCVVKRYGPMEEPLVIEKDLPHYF

For `c1ccc(-c2cc(CCC3CCNCC3)c3ccccc3n2)cc1`, the values for the Potency in experiment [1] and in experiment [2] were 16.6 µM (active) and 13.2 µM (active), respectively. Further, the Potency entry in experiment [3] and in experiment [4] was “inactive” throughout. Also, the Z-AUC in experiment [5] is -0.417 (inactive); in experiment [5] (setting [7]) it was 0.0933; in experiment [5] (measured here: PEO4 Z-AUC), 0.16.
As to `O=C(CCCCCCNC(=O)c1cnc(N(c2ccccc2)c2ccccc2Cl)nc1)NO`, the figures for the Potency in experiment [1] and in experiment [2] were 2.63 µM (active) and 2.09 µM (active), respectively. The molecule was classed as inactive in experiment [6]. Moreover, the Potency result in experiment [3] and in experiment [4] was “inactive” throughout. Further, the Z-AUC in experiment [5] is 0.102 (inactive); in experiment [5] (setting [7]), -0.152; in experiment [5] (measured here: PEO4 Z-AUC), -0.286.
In the case of `C=CC(=O)N[C@H]1CN(c2nc(Nc3cn(C)nc3OC)c3ncn(C)c3n2)C[C@@H]1F`, the Potency in experiment [1] is 14.8 µM (active); in experiment [2], 20.9 µM (active). Moreover, the Potency result in experiment [3] and in experiment [4] was “inactive” in each case. The Z-AUC was 0.581 (inactive) in experiment [5], 0.0382 in experiment [5] (setting [7]) and 0.231 in experiment [5] (measured here: PEO4 Z-AUC).
For the molecule `COc1ccc(S(=O)(=O)Nc2cc(-c3csc(C#N)c3)ccc2C)cc1`, the values for the Potency in experiment [1] and in experiment [2] were 0.105 µM (active) and 0.118 µM (active), respectively. Besides, the Potency result in experiment [3] and in experiment [4] was “inactive” in each case. Besides, the Z-AUC is -0.571 (inactive) in experiment [5], -1.63 in experiment [5] (setting [7]) and -1.47 in experiment [5] (measured here: PEO4 Z-AUC).
Take `Oc1cccc(Nc2ncnc3sc4c(c23)CCCC4)c1`: the Potency was 9.2 µM (active) in experiment [1] and 8.2 µM (active) in experiment [2]. Also, in experiment [3], the Potency result was “inactive”.
In the same order, the values of `O=Nc1c(-c2c(O)[nH]c3ccc(F)cc23)[nH]c2ccccc12` are 1.84 µM (active), 2.06 µM (active) and “inactive”.
For `Cc1cc(OCCCc2c3n(c4c(-c5c(C)nn(C)c5C)c(Cl)ccc24)[C@H](C)CN(c2cn(C)c4ccc(C(=O)O)cc24)C3=O)cc(C)c1Cl`, the Potency in experiment [1] is 4.68 µM (active); in experiment [2] it was 2.09 µM (active); in experiment [4], 3.21 µM (active). For the same molecule, in experiment [3], the Potency entry is “inactive”. In addition, the values for the Z-AUC in experiment [5], in experiment [5] (setting [7]) and in experiment [5] (measured here: PEO4 Z-AUC) were 1.46 (inactive), 0.906 and 1.25, respectively.
Turning to `CC[C@H](C)[C@@H]([C@@H](CC(=O)N1CCC[C@H]1[C@H](OC)[C@@H](C)C(=O)N[C@@H](Cc1ccccc1)c1nccs1)OC)N(C)C(=O)[C@@H](NC(=O)[C@H](C(C)C)N(C)C)C(C)C`, the Potency result in experiment [1], in experiment [2], in experiment [3] and in experiment [4] was “inactive” in each case. In experiment [5], the Potency was 27.5 µM (active). Further, the figures for the Z-AUC in experiment [5] (setting [7]) and in experiment [5] (measured here: PEO4 Z-AUC) were -3.14 and -2.96, respectively.
As to `Cc1ccc(-c2nn(C(C)(C)CNC(=O)c3ccncc3)c3ncnc(N)c23)cc1`, the Potency is 8.33 µM (active) in experiment [1] and 7.42 µM (active) in experiment [2]. Besides, the Potency result in experiment [3] and in experiment [4] was “inactive” throughout. Also, the Z-AUC in experiment [5] was -0.525 (inactive); in experiment [5] (setting [7]) it was -1.23; in experiment [5] (measured here: PEO4 Z-AUC) it was -1.14.
Take `C[C@@H](OC[C@@]1(c2ccccc2)CC[C@]2(CCC(=O)N2)CN1)c1cc(C(F)(F)F)cc(C(F)(F)F)c1`: the Potency in experiment [1] and in experiment [2] was 9.34 µM (active) each time. Besides, the Potency entry in experiment [3] and in experiment [4] was “inactive” throughout. The Z-AUC is -0.524 (inactive) in experiment [5], -0.495 in experiment [5] (setting [7]) and -0.395 in experiment [5] (measured here: PEO4 Z-AUC).
Take `Nc1cc(C(F)(F)F)c(-c2nc(N3CCOCC3)nc(N3CCOCC3)n2)cn1`: the Potency in experiment [1] was 0.742 µM (active); in experiment [2], 0.525 µM (active). For the same molecule, the Potency entry in experiment [3] and in experiment [4] was “inactive” each time.
With `Cc1ncc(NC(=O)c2cccc(C(F)(F)F)c2)cc1-c1cnc(OC2CCOCC2)c(N2CCOCC2)c1`, the Potency in experiment [1] is 18.6 µM (active); in experiment [2] it was 16.6 µM (active). For the same molecule, the Potency entry in experiment [3] and in experiment [4] was “inactive” throughout.
With `CC(=O)NCCNc1cc(Cl)nn2c(-c3cccc(S(=O)(=O)N(C)C)c3)c(C)nc12`, the values for the Potency in experiment [1] and in experiment [2] were 7.31 µM (active) and 4.61 µM (active), respectively. Further, the Potency result in experiment [3] is “inactive”.
On to `CCNC(=O)Nc1ccc(-c2nc3c(c(N4CCOC[C@@H]4C)n2)CCN(C2COC2)C3)cc1`, for which the results for the Potency in experiment [1] and in experiment [2] were 0.833 µM (active) and 0.742 µM (active), respectively. The Potency result in experiment [3] and in experiment [4] was “inactive” throughout. Further, the Z-AUC was 0.987 (inactive) in experiment [5], 1.46 in experiment [5] (setting [7]) and 1.27 in experiment [5] (measured here: PEO4 Z-AUC).
Turning to `N#Cc1ccc(Cn2cncc2CN2CCN(c3cccc(Cl)c3)C(=O)C2)cc1`, the Potency in experiment [1] was 4.68 µM (active); in experiment [2], 2.63 µM (active). Further, the Potency result in experiment [4] was “inactive”. Moreover, the Z-AUC in experiment [5] was -0.462 (inactive); in experiment [5] (setting [7]), -0.168; in experiment [5] (measured here: PEO4 Z-AUC), -0.142.
For `C=CC(=O)Nc1cccc(Oc2nc(Nc3ccc(N4CCN(C)CC4)cc3)nc3ccsc23)c1`, the Potency in experiment [1] and in experiment [2] was 3.32 µM (active) in each case. For the same molecule, in experiment [4], the Potency entry was “inactive”. In addition, the Z-AUC is -0.291 (inactive) in experiment [5], -0.486 in experiment [5] (setting [7]) and -0.146 in experiment [5] (measured here: PEO4 Z-AUC).
For `CSc1ccc(C(=O)/C=C/c2cc(C)c(OC(C)(C)C(=O)O)c(C)c2)cc1`, the Potency in experiment [1] was 19.1 µM (active); in experiment [2], 17.1 µM (active). The Potency entry in experiment [3] is “inactive”. For the same molecule, the values for the Z-AUC in experiment [5], in experiment [5] (setting [7]) and in experiment [5] (measured here: PEO4 Z-AUC) were -0.442 (inactive), 0.00794 and -0.391, respectively.
For the molecule `CCn1c(-c2nonc2N)nc2cncc(C(=O)N3CC[C@H](N)C3)c21`, the Potency in experiment [1] was 10.3 µM (active). The Potency entry in experiment [3] was “inactive”.
Regarding `O=c1c(-c2ccc(O)cc2)coc2cc(O[C@@H]3O[C@H](CO)[C@@H](O)[C@H](O)[C@H]3O)ccc12`, the Potency in experiment [1] was 16.6 µM (active). Moreover, in experiment [6], the result was inactive. Moreover, in experiment [4], the Potency entry is “inactive”. Moreover, the values for the Z-AUC in experiment [5], in experiment [5] (setting [7]) and in experiment [5] (measured here: PEO4 Z-AUC) were 1.43 (inactive), 1.29 and 1.57, respectively.
